Consider six compounds from PubChem BioAssay.

In one experiment the target is Albumin (Bos taurus) (UniProt P02769). Kind of experiment: compounds binding labelled BSA control protein – biochemical, small-molecule microarray, Alexa647 label, 635/667 nm fluorescence, artefact control for SMM control protein annotation, profiling panel (AID 1118).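 Note: score merges 667 nm emission intensity and signal-to-noise per printed compound spot.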 The following applies: BSA-A647 binding, fluorescence 635 nm, higher = more signal.
A short description of experiment [1]: probe aXIP binding to arrayed compounds – biochemical, NeuroSMM set, 635/667 nm fluorescence, primary screen (AID 1119).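 Note: probe is the protein aXip251-270 applied at 1 µg/mL to compound-printed slides; binding of probe to printed compounds measured as 667 nm fluorescence plus signal to noise.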 As to conditions: small-molecule microarray, higher = more signal, called active from +8 up or from −8 down.
The nature of experiment [2]: probe aNOTCH3 binding on compound microarray – biochemical, small-molecule microarray, 635/667 nm fluorescence, primary screen (AID 1120).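 Note: probe is a biotin-tagged antibody raised against NOTCH3 rather than NOTCH3 protein; score merges spot fluorescence near 667 nm with spot signal to noise.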 The following applies: higher = more signal.
The nature of experiment [3]: probe aNOTCH2 binding on compound microarray – biochemical, small-molecule microarray, 635/667 nm fluorescence, primary screen (AID 1121).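 Note: score merges feature fluorescence read at 667 nm with its signal to noise.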 The following applies: higher = more signal.
Experiment [4] concerns the target Carbonic anhydrase 2 (Homo sapiens) (UniProt P00918). Kind of experiment: compounds binding carbonic anhydrase 2 – biochemical, small-molecule microarray, Alexa647-labelled CAII, profiling panel (AID 1122). The following applies: CAII-A647 binding fluorescence, higher = more signal.
The nature of experiment [5]: COS7 lysate on small-molecule microarray, probe aHis, 635 nm (AID 1123).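 Note: z-score combines 667nm fluorescence intensity with signal-to-noise per printed compound spot.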 As to conditions: COS7 cell lysate, fluorescence, higher = more signal.
The nature of experiment [6]: probe aLAP1 signal on lysate-treated microarray – cell lysate, small-molecule microarray, COS7 lysate, primary screen (AID 1124).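 Note: lysate comes from COS7 cells expressing LAP1 and is applied at 0.3 µg/mL; score merges spot fluorescence near 667 nm with signal-to-noise over triplicate slides.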 The following applies: probe aLAP1, fluorescence, higher = more signal.
A further experiment deals with Sam68 (KHDRBS1). Kind of experiment: compounds binding KHDRBS1 protein – biochemical, small-molecule microarray, 635 nm fluorescence, primary screen (AID 1125).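 Note: score merges 667 nm channel intensity with signal to noise over triplicate slides.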 As to conditions: higher = more signal.
For experiment [7], the system named is Chordin-like protein 2 (CHRDL2). Kind of experiment: compounds binding chordin-like 2 – biochemical, small-molecule microarray, 635 nm fluorescence, primary screen (AID 1126).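 Note: printed compound slides probed with Chrdl2 protein at 4 µg/mL for 1 h at 4 C; score merges 667 nm emission intensity with signal to noise over three replicate slides.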 As to conditions: fluorescence 635 nm, higher = more signal.
Experiment [8] has as its target Concanavalin-A (Canavalia ensiformis) (UniProt P02866). Kind of experiment: compounds binding concanavalin A lectin – biochemical, small-molecule microarray, Alexa647 label, 635 nm, artefact control for SMM control protein annotation, primary screen (AID 1127).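 Note: z combines 667 nm emission intensity with signal-to-noise across three replicate slides.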 The following applies: ConA-A647 binding fluorescence, higher = more signal.
A short description of experiment [9]: compounds binding Alexa647 anti-His antibody – biochemical, small-molecule microarray, 635 nm fluorescence, artefact control for SMM control protein annotation, primary screen (AID 1128).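 Note: score merges feature fluorescence with signal-to-noise for each printed compound spot.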 As to conditions: higher = more signal.
Experiment [10] concerns Human papillomavirus type 1a E7 protein (residues 1-88). Kind of experiment: HPV1a E7 small-molecule binders, primary screen, biochemical, small-molecule microarray, residues 1-88, 635 nm (AID 1129). The following applies: small-molecule microarray binding, fluorescence 635 nm; higher = more signal.
For experiment [11], the target named is Focal adhesion kinase 1 (Homo sapiens) (UniProt Q05397). Kind of experiment: PTK2 protein binding on printed compound slides – biochemical, small-molecule microarray, 635/667 nm fluorescence, BSA, DTT, primary screen (AID 1130).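 Note: composite of spot emission at 667 nm and signal to noise over triplicate slides.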 The following applies: 635 nm fluorescence, higher = more signal.
In experiment [12] the test system is Fibrinogen (Alexa647-labelled). Kind of experiment: Alexa647-fibrinogen binding to printed small molecules – biochemical, small-molecule microarray, 635/667 nm fluorescence, artefact control for SMM control-protein annotation, profiling panel (AID 1131).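 Note: z-score merges 667 nm fluorescence with per-spot signal-to-noise over triplicate slides.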 The following applies: fibrinogen-A647 binding fluorescence, higher = more signal.
The target in experiment [13] is Follistatin (Homo sapiens) (UniProt P19883). Kind of experiment: FST protein binding to printed compounds – biochemical, small-molecule microarray, 635/667 nm fluorescence, primary screen (AID 1132). As to conditions: 635 nm fluorescence, higher = more signal.
Experiment [14] addresses Fibroblast growth factor 2 (Homo sapiens) (UniProt P09038). Kind of experiment: basic fibroblast growth factor binding to printed compounds – biochemical, small-molecule microarray, 635/667 nm fluorescence, primary screen (AID 1133). As to conditions: FGF2, fluorescence 635/667, higher = more signal.
Experiment [15] can be described thus: JC-1 mitochondrial potential readout, lung cancer cells – cell-based, A549, JC-1 fluorescence, basal, 24 h, 100 nL, profiling panel (AID 1138).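 Note: A549 lung adenocarcinoma cells under basal conditions with no added stimulus; test concentration not given here.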 The following applies: higher = more signal.
Another experiment concerns Lefty1. Kind of experiment: Lefty1 protein binding to printed compounds – biochemical, small-molecule microarray, 635/667 nm fluorescence, primary screen (AID 1139). As to conditions: fluorescence 635/667, higher = more signal.
For experiment [16], the system named is wheat germ agglutinin (Triticum aestivum), Alexa647-labelled. Kind of experiment: Alexa647-WGA lectin binding to printed small molecules – biochemical, small-molecule microarray, 635/667 nm fluorescence, artefact control for SMM control-protein annotation, profiling panel (AID 1140).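 Note: score merges 667 nm feature emission with signal to noise over triplicate slides.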 The following applies: WGA-A647 binding, 635 nm fluorescence, higher = more signal.

The target in experiment [17] is Luciferin 4-monooxygenase (Photinus pyralis) (UniProt P08659). Kind of experiment: inhibition of purified Photinus pyralis luciferase – biochemical, luminescence, purified enzyme, 2006 set, primary screen (AID 1141).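 Note: cell-free assay with purified firefly luciferase at 100 ng per well in PBS; test concentration not given here.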 The following applies: purified firefly luciferase, SteadyGlo luminescence, 30 min; higher = more signal, called active from +8 up or from −8 down.

The structures appear in SMILES notation. Activity calls are given as the source filed them.

Albumin (Bos taurus), sequence (P02769 whole entry, looked up): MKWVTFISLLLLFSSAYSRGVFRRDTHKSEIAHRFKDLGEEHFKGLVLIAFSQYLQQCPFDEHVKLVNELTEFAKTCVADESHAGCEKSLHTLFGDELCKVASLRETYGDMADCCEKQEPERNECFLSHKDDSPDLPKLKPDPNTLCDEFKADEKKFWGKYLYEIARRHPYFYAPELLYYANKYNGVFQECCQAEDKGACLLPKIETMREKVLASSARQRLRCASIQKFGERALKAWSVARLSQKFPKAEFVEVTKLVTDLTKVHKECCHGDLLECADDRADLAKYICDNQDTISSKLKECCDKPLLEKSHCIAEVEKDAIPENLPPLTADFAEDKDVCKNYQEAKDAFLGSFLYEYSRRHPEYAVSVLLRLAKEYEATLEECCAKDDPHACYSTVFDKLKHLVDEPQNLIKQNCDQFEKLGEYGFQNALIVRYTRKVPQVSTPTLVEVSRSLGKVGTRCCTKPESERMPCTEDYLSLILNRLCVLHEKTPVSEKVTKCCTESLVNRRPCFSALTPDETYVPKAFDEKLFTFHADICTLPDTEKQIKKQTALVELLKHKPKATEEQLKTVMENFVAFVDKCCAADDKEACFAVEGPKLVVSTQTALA
Follistatin (Homo sapiens), sequence (P19883 whole entry, looked up): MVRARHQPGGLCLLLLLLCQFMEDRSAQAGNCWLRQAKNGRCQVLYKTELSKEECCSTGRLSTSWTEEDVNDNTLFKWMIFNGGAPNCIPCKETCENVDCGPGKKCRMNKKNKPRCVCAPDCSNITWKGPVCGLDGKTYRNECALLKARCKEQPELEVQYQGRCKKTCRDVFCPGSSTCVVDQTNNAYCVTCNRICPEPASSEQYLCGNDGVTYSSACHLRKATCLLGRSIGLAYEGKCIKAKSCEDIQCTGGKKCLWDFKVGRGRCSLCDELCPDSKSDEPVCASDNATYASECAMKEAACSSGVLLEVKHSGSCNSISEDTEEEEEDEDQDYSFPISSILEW
Fibroblast growth factor 2 (Homo sapiens), sequence (P09038 whole entry, looked up): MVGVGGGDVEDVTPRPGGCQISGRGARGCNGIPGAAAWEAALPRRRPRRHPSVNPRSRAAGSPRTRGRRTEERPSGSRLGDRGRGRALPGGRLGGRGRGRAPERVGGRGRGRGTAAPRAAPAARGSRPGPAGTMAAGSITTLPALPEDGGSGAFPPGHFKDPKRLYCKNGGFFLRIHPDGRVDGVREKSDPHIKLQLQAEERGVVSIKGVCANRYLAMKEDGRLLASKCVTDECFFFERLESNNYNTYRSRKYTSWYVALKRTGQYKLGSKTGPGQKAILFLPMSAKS
Concanavalin-A (Canavalia ensiformis), sequence (P02866 whole entry, looked up): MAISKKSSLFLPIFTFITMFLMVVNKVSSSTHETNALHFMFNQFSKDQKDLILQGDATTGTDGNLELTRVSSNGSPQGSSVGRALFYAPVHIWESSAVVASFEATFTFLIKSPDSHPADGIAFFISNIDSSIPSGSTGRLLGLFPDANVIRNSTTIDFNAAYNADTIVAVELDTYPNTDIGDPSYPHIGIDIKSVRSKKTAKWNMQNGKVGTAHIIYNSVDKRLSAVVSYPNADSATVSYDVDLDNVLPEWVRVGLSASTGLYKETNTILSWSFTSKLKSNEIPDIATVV
Luciferin 4-monooxygenase (Photinus pyralis), sequence (P08659 whole entry, looked up): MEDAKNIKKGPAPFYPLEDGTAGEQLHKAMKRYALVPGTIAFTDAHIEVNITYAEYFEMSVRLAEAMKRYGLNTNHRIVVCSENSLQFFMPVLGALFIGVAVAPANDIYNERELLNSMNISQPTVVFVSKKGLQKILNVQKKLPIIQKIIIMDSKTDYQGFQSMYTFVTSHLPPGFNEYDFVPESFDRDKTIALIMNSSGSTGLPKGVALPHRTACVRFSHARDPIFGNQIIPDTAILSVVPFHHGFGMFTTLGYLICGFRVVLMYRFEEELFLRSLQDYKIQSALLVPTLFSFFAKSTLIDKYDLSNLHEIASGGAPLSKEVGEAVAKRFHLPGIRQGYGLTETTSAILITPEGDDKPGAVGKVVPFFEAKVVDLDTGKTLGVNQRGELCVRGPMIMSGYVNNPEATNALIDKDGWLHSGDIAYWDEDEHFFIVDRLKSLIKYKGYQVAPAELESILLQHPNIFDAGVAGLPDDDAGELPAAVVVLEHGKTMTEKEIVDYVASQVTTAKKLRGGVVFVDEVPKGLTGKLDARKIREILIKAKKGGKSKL
Focal adhesion kinase 1 (Homo sapiens), sequence (Q05397 whole entry, looked up): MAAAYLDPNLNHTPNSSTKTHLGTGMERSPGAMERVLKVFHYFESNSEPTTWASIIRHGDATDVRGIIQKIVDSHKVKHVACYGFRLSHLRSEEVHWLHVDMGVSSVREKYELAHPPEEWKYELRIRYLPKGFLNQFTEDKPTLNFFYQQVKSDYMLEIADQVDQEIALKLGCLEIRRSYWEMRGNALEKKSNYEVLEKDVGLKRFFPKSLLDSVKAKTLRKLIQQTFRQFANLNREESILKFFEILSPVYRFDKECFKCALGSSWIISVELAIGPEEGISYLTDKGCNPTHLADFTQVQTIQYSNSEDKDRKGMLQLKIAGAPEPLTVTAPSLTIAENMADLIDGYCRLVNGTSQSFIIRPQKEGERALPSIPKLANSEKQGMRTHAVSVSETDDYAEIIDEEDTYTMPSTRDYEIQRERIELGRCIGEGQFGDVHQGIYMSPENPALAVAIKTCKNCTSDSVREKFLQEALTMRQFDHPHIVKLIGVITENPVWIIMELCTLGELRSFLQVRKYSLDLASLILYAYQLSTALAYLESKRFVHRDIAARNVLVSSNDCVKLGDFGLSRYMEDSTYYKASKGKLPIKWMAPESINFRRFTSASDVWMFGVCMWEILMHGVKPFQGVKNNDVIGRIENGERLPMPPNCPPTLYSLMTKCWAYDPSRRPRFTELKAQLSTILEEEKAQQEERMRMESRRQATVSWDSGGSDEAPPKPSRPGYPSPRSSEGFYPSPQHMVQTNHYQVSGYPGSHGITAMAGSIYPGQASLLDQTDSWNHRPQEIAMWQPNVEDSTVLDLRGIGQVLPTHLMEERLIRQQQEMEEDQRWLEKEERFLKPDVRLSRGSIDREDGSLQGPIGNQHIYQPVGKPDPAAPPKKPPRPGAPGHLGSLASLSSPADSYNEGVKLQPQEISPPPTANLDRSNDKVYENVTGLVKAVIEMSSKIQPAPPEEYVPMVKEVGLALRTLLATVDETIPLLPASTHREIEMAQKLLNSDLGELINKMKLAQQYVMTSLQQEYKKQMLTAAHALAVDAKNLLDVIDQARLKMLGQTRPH

Consider `O=C1C2C=CC(C(O)c3ccc(B(O)O)cc3)N(Nc3ccc([N+](=O)[O-])cc3)C2C(=O)N1c1ccccc1` (stereo not given), for which the composite z-score with Albumin (Bos taurus) was 0.832; in [2], 0.172; in experiment [3] it was -0.0439; in [4] it was 0.654; in experiment [5], 2.02; in [6], 0.588. In addition, the composite z-score is 1.32 in the experiment with Sam68 (KHDRBS1); 0.262 in [7]; 0.738 in [8]; 0.359 in experiment [9]; 1.21 in experiment [10]; -0.164 in experiment [11]. Further, the composite z-score in experiment [12] was found to be 0.843; in experiment [13], 1.13; in [14] it was 0.284; in the experiment on Lefty1 it was 0.284; in experiment [16] it was 1.11. Also, the composite Z-score in experiment [1] is 0.142 (inactive). Moreover, the values for the z-score in experiment [15] and in experiment [17] were 0.0898 and 0.491 (inactive), respectively.
`O=c1cccc(-c2ccc3ccccc3c2)o1`: the composite z-score is -1.67 with Albumin (Bos taurus); -0.0766 in experiment [2]; -0.115 in [3]; -0.263 in [4]; -0.332 in experiment [5]; -0.341 in [6]. In addition, the composite z-score in the experiment with Sam68 (KHDRBS1) was -0.591; in [7], 0.387; in [8], -0.544; in experiment [9], -0.829; in [10] it was -0.788; in experiment [11], -0.179. The composite z-score in [12] is -0.656; in experiment [13] it was 0.305; in [14] it was -0.276; in the experiment on Lefty1, -0.123; in experiment [16], -0.276. Besides, in experiment [1], the composite Z-score is 0.19 (inactive). Moreover, the z-score in experiment [15] is 1.14; in experiment [17], -2.88 (inactive).
Take `CCCC[C@H]1OB(O)C[C@H]2C1=C(COc1ccccc1)C[C@H]1C(=O)N(Cc3ccccc3)C(=O)[C@H]12`: the composite z-score with Albumin (Bos taurus) is 0.117; in experiment [2], 0.0203; in experiment [3], -0.108; in experiment [4] it was 0.602; in [5] it was 0.383; in experiment [6] it was 0.154. In addition, the composite z-score in the experiment on Sam68 (KHDRBS1) stood at 0.868; in experiment [7], 0.0092; in experiment [8], 1.12; in experiment [9] it was 0.755; in experiment [10], 0.692; in experiment [11], 0.314. Besides, the composite z-score in [12] was found to be 0.817; in experiment [13] it was 0.512; in [14], 0.291; in the experiment on Lefty1, 0.872; in experiment [16] it was 0.571. Moreover, the composite Z-score in experiment [1] was 0.142 (inactive). Besides, the z-score in experiment [15] is 0.742; in experiment [17] it was 0.258 (inactive).
With `Cc1ccc(F)cc1S(=O)(=O)N[C@@H]1CCN(Cc2ccc(C(F)(F)F)cc2)C1`, the composite z-score with Albumin (Bos taurus) is -0.973; in experiment [2] it was -0.159; in [3], -0.173; in [4], -0.171; in experiment [5] it was 0.0774; in experiment [6], 0.242. In addition, the composite z-score was 0.144 in the experiment with Sam68 (KHDRBS1); 0.509 in [7]; -0.628 in experiment [8]; -0.175 in experiment [9]; -0.704 in experiment [10]; -0.0343 in [11]. The composite z-score in [12] was -0.292; in experiment [13], 0.277; in experiment [14], -0.456; in the experiment on Lefty1, 0.22; in [16] it was -0.655. Also, the composite Z-score in experiment [1] is 0.512 (inactive). In addition, the z-score in [15] is 0.197; in experiment [17], -0.0404 (inactive).
Turning to `CC(C)[C@H]1COC(=O)N1C(=O)[C@H]1[C@@H](c2ccccc2)N(c2ccccc2)O[C@@H]1C`, the composite z-score with Albumin (Bos taurus) was 0.15; in experiment [2], 0.0893; in experiment [3], -0.125; in [4], -0.004; in [5] it was 0.409; in [6] it was -0.066. For the same compound, the composite z-score with Sam68 (KHDRBS1) is 0.618; in [7], 0.827; in experiment [8] it was 0.609; in [9], -0.0372; in experiment [10] it was 0.706; in [11], 0.201. Besides, the composite z-score is 0.635 in experiment [12]; 0.562 in experiment [13]; 0.57 in [14]; 0.593 in the experiment with Lefty1; 0.127 in [16]. Besides, the composite Z-score in experiment [1] is 1.77 (inactive). The z-score was 0.78 in [15] and 0.132 (inactive) in [17].
In the case of `O=C1O[C@@H](c2ccccc2)[C@@H](c2ccccc2)N2[C@@H](c3ccc(O)cc3)[C@]3(C(=O)Nc4ccc(C#CCCO)cc43)[C@@H](C(=O)N3CCCCCCC3)[C@H]12`, the composite z-score with Albumin (Bos taurus) is -0.126; in experiment [2], 1.3; in experiment [3], 0.612; in [4], 0.766; in experiment [5] it was 3.26; in [6], 0.991. The composite z-score worked out at 1.16 in the experiment on Sam68 (KHDRBS1); 1.43 in experiment [7]; 0.884 in experiment [8]; 2.27 in experiment [9]; 1.24 in experiment [10]; 0.724 in [11]. For the same compound, the composite z-score in [12] is 0.952; in [13], 1.42; in experiment [14], 0.94; in the experiment on Lefty1 it was 1.26; in experiment [16], 1.21. The composite Z-score in experiment [1] was 5.37 (inactive). Further, the z-score is -0.158 in [15] and 0.0848 (inactive) in experiment [17].
